# Reference: the supplement of paper PMC10849652
# Of roughly 7,900 targets only a part is listed; those with a hit were picked by preference. About 0.6% of all pairs of compound and target were hits. A number with no mark means an inactive call.
# Assays:
# Assay in all cases: log2 fold change, soluble protein after heating vs DMSO (PISA); higher = thermal stabilisation; K562 cells, 10 uM, 30 min; active = over 0.2 and 3.5 SD of the protein, either way, in both replicates (recomputed)
# [1] = compound: CC1=C(C=C(C=C1)NC(=O)C2=CC(=CC=C2)C(C)(C)C#N)NC3=CC4=C(C=C3)N=CN(C4=O)C
# In short: (§1)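 K562 cells at 2×10^6 cells/mL were treated with 10 μM compound for 30 min. Aliquots were heated for 3 min across 48°C-58°C, pooled, and extracted in PBS with 0.5% NP-40 at 4°C; soluble protein was the supernatant after 21,000xg for 90 min. Soluble protein was quantified by TMTpro 16plex LC-MS/MS with channel sums equalised, and reported as log2 fold change in thermal stability against DMSO controls, with values from duplicates.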
# [2] = compound: CC1=C(C=C(C=C1)NC(=O)C2=CC(=CC=C2)N(C)C)NC(=O)C3=CC=C(C=C3)O
# In short: as §1
# [3] = compound: CC1=CC=C(C=C1)SC2=C3C=C(SC3=CN=C2)C(=O)N
# In short: as §1
# [4] = compound: CC1=NC(=CC=C1)C2=C(N=C(N2)C(C)(C)C)C3=CC4=NC=CN=C4C=C3
# In short: as §1
# Nexturastat A = compound: CCCCN(Cc1ccc(C(=O)NO)cc1)C(=O)Nc1ccccc1 [Nexturastat A]
# In short: as §1
# vemurafenib = compound: CCCS(=O)(=O)Nc1ccc(F)c(C(=O)c2c[nH]c3ncc(-c4ccc(Cl)cc4)cc23)c1F [vemurafenib]
# In short: as §1
# [5] = compound: CCCS(=O)(=O)Nc1ccc(F)c(C(=O)c2c[nH]c3ncc(Cl)cc23)c1F
# In short: as §1
# [6] = compound: CCCc1cc(C)[nH]c(=O)c1CNC(=O)c1cc(-c2ccnc(N3CCN(C)CC3)c2)cc2c1cnn2C(C)C
# In short: as §1
# givinostat = compound: CCN(CC)Cc1ccc2cc(COC(=O)Nc3ccc(C(=O)NO)cc3)ccc2c1 [givinostat]
# In short: as §1
# barasertib = compound: CCN(CCCOc1ccc2c(Nc3cc(CC(=O)Nc4cccc(F)c4)[nH]n3)ncnc2c1)CCOP(=O)(O)O [barasertib]
# In short: as §1
# UniProt Q9NSI8, sequence (Q9NSI8 whole entry, looked up): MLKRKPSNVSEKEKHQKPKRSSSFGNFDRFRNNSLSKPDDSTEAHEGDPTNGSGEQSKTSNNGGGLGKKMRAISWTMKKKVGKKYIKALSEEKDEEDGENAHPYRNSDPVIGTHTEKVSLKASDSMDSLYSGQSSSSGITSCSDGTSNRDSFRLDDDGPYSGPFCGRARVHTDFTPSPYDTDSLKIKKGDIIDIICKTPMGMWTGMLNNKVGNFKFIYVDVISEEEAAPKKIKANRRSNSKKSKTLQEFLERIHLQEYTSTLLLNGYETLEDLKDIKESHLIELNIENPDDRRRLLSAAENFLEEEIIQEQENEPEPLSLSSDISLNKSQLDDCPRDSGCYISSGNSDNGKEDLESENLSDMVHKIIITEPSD
# UniProt Q13464, sequence (Q13464 whole entry, looked up): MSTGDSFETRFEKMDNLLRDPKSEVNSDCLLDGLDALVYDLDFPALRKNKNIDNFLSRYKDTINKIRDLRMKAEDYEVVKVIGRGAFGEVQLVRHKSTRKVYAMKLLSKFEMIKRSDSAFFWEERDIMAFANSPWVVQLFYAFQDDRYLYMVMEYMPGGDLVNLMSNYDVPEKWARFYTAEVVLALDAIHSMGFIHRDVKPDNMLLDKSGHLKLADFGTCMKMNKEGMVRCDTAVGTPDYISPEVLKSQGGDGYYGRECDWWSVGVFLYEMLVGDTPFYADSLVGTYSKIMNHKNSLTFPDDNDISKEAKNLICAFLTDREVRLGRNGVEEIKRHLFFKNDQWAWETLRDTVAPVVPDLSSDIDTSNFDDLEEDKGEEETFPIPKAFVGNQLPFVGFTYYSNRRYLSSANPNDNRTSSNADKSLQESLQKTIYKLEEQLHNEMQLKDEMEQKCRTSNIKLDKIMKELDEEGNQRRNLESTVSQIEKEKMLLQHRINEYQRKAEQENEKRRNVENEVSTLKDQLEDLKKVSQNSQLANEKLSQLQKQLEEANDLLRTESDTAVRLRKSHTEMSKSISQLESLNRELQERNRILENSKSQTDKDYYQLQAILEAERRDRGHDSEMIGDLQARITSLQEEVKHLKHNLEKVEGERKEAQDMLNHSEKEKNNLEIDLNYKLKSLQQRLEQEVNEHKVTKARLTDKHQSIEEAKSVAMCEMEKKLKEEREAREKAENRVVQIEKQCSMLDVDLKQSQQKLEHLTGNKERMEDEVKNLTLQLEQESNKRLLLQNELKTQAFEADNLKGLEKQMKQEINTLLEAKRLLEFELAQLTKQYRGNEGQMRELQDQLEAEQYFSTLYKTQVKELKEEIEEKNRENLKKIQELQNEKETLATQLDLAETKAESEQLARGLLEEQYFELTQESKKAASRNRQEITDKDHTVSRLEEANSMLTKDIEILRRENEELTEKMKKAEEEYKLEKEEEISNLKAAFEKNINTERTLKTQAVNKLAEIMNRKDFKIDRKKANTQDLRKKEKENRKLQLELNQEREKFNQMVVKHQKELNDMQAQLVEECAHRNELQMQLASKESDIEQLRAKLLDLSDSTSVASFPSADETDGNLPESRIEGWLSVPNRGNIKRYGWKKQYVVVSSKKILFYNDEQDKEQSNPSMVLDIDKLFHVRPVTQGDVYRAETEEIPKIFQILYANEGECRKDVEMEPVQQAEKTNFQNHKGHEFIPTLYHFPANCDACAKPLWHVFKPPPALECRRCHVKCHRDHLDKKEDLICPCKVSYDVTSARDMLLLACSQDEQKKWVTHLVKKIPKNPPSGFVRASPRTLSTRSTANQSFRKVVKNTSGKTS
# UniProt Q13530, sequence (Q13530 whole entry, looked up): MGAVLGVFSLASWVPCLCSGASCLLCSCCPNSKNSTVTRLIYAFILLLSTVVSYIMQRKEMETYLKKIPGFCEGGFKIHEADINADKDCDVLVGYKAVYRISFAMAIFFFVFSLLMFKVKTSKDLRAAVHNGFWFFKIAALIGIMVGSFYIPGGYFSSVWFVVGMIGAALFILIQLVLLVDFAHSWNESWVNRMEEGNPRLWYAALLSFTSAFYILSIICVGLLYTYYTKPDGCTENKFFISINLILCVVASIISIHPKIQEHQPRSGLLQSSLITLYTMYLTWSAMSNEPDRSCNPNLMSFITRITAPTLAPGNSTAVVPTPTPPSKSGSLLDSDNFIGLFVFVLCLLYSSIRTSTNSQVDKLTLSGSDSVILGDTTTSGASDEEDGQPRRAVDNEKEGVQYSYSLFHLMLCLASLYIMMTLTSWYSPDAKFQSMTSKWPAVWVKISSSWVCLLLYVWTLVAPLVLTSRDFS
# UniProt Q15418, sequence (Q15418 whole entry, looked up): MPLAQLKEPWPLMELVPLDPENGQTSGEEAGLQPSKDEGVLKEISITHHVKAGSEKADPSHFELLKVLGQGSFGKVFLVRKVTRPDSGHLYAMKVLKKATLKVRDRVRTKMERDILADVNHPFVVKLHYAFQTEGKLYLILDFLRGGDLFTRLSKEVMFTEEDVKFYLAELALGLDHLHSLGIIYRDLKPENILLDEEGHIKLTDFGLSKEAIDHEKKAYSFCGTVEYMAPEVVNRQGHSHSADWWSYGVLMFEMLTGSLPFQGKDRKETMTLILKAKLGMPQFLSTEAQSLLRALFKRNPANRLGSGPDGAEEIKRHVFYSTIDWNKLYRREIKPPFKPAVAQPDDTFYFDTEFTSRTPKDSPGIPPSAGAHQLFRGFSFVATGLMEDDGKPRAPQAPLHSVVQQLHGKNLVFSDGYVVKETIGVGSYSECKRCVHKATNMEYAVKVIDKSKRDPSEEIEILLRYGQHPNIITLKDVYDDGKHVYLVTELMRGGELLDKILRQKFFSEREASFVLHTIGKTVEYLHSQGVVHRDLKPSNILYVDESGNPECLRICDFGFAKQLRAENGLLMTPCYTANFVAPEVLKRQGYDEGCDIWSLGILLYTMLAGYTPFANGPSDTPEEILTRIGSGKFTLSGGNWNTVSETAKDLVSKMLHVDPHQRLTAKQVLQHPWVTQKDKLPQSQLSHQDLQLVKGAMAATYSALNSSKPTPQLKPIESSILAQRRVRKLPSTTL
# UniProt O14730, sequence (O14730 whole entry, looked up): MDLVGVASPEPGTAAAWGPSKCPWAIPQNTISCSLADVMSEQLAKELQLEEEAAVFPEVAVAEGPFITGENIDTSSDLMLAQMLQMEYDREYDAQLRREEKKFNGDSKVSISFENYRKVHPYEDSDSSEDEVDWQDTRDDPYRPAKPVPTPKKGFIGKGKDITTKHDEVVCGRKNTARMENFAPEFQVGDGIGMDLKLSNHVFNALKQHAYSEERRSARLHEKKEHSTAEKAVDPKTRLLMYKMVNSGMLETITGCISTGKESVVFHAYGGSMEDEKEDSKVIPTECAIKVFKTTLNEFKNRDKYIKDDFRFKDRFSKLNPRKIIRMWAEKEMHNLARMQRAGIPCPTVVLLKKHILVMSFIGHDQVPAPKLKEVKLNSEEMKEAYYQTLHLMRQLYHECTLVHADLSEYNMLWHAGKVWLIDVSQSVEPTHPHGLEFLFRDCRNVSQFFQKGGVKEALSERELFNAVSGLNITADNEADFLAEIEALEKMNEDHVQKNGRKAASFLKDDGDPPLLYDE
# UniProt Q9Y6Y8, sequence (Q9Y6Y8 whole entry, looked up): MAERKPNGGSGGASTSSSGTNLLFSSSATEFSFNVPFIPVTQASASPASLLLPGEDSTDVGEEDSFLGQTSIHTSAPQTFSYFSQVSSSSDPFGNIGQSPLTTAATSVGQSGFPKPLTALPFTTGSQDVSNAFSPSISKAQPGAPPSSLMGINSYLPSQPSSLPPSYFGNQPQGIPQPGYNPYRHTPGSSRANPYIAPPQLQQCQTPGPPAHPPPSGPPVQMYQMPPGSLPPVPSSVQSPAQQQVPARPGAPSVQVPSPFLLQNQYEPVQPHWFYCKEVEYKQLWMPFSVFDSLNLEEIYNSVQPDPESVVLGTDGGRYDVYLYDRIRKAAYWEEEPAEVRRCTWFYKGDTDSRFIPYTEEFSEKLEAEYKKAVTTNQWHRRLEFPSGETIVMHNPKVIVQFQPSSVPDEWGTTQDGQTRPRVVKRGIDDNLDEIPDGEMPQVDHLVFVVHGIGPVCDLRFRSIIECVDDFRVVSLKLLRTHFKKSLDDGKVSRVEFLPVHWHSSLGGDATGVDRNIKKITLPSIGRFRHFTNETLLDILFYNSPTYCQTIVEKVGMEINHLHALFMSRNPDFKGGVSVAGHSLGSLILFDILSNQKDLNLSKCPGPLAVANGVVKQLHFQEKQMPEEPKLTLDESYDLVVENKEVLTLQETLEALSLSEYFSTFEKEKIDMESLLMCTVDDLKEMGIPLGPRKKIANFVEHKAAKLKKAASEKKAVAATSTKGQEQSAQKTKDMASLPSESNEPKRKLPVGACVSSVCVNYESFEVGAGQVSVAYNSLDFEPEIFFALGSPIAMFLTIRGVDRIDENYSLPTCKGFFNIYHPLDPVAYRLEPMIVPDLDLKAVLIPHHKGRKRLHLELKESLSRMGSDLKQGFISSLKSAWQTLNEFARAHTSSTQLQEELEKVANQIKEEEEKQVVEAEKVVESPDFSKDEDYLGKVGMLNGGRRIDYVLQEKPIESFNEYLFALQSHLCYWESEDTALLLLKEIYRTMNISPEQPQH
# UniProt Q8IXJ6, sequence (Q8IXJ6 whole entry, looked up): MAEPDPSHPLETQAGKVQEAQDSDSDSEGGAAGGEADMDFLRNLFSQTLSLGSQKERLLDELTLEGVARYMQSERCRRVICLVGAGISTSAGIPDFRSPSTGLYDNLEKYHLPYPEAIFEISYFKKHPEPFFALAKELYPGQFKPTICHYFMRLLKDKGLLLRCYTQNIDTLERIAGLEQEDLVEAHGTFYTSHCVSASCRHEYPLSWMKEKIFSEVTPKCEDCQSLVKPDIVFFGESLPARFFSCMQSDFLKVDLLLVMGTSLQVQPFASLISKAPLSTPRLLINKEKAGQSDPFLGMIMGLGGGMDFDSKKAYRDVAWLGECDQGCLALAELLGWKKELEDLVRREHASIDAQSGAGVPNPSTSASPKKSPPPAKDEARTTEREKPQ
# UniProt Q99643, sequence (Q99643 whole entry, looked up): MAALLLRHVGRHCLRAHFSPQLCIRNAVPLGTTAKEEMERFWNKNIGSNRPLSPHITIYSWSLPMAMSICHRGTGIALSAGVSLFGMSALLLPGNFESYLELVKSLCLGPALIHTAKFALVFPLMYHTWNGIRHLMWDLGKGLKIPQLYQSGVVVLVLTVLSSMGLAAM
Target,log2 fold change [1],log2 fold change [2],log2 fold change [3],log2 fold change [4],log2 fold change (Nexturastat A),log2 fold change (vemurafenib),log2 fold change [5],log2 fold change [6],log2 fold change (givinostat),log2 fold change (barasertib)
RMC1 (UniProt Q96DM3),0.037,0.001,-0.051,0.024,-0.031,0.061,0.031,0.021,-0.013,0.039
SIRT2 (UniProt Q8IXJ6),0.014,-0.051,-0.016,0.027,0.004,0.012,-0.022,-0.002,0.004,0.015
RABGAP1L isoform 3 (UniProt Q5R372),0.002,0.018,0.018,-0.005,-0.058,-0.008,0.073,0.03,0.034,0.022
SAAL1 (UniProt Q96ER3),0.004,-0.008,0.006,0.009,-0.078,-0.017,0.035,-0.014,-0.059,0.046
RAB5C isoform 2 (UniProt P51148),0.069,-0.02,0.02,0.01,-0.029,0.015,0.008,-0.017,0.006,-0.031
SAMSN1 isoform 3 (UniProt Q9NSI8),0.014,-0.011,0.029,0.017,-0.027,-0.001,0.029,0,0.02,0.042
REEP4 (UniProt Q9H6H4),0.08,0.001,0.047,-0.043,0.107,0.008,0.126,0.019,0.011,0.002
RABGGTA (UniProt Q92696),0.019,0.04,-0.004,0.002,-0.084,0.003,0.005,-0.023,-0.024,0.017
RRAGC (UniProt Q9HB90),0.005,0.003,0.017,0.008,-0.07,-0.027,0.047,-0.048,0.052,-0.011
RBM8A (UniProt Q9Y5S9),-0.025,-0.024,-0.02,0.075,-0.069,0.024,-0.001,0.04,-0.032,0.043
REL (UniProt Q04864),0.001,-0.044,0.033,-0.004,-0.053,0.044,0.077,-0.022,0.101,0.079
SCAF11 (UniProt Q99590),-0.089,0.154,-0.079,-0.275,0.003,-0.158,-0.031,0.035,-0.034,0.165
RIOK2 (UniProt Q9BVS4),0.035,0.006,-0.046,-0.021,0.178,-0.001,-0.007,0.056,0.035,0
RPA1 (UniProt P27694),0.028,-0.047,-0.002,0.05,0.044,0.039,0.125,0.104,0.069,0.068
RRP9 (UniProt O43818),-0.03,0.057,-0.046,-0.081,0.095,-0.026,-0.074,0.009,0.047,-0.084
SEC23IP (UniProt Q9Y6Y8),0.016,0.041,0.041,0.012,0.022,0.051,0.056,0.024,0.047,0.016
RPS5 (UniProt P46782),0.012,0,0.001,-0.038,0.126,-0.034,-0.066,0.038,-0.014,-0.1
RAC3 (UniProt P60763),0.025,-0.021,0.084,-0.004,-0.042,0.006,-0.006,-0.044,-0.037,-0.015
SHCBP1 (UniProt Q8NEM2),0,-0.032,0,0.07,0.047,0.102,0.027,-0.014,0.018,0.117
RPS4X (UniProt P62701),0.019,0,-0.027,-0.055,0.214,-0.106,-0.08,0.213,0.021,-0.101

Target,log2 fold change [1],log2 fold change [2],log2 fold change [3],log2 fold change [4],log2 fold change (Nexturastat A),log2 fold change (vemurafenib),log2 fold change [5],log2 fold change [6],log2 fold change (givinostat),log2 fold change (barasertib)
RPS2 (UniProt P15880),0.006,0.009,-0.075,-0.036,0.192,-0.116,-0.099,0.084,-0.011,-0.095
SELENOH (UniProt Q8IZQ5),0.09,-0.011,0.023,-0.035,0.089,0.042,0.007,0.075,0.024,-0.031
SEC24A (UniProt O95486),0.025,-0.089,0,0.012,-0.04,0.023,0.051,0.08,0.072,0.006
RAF1 isoform 2 (UniProt P04049),0.317,0.056,0.078,-0.043,0.077,0.17,0.438,-0.113,0.016,0.044
SEC31A (UniProt O94979),-0.053,-0.052,0.015,0.019,0.102,0.054,0.064,-0.032,0.098,0.052
SIDT2 isoform 2 (UniProt Q8NBJ9),-0.021,0.019,-0.025,-0.367 (active),0.042,0.019,-0.033,0.017,0.038,-0.148
RAD50 isoform 2 (UniProt Q92878),0,-0.024,0.004,0.009,-0.005,0.027,0.038,0.014,0.026,0.033
RNF187 (UniProt Q5TA31),-0.074,-0.102,0.048,-0.005,0.085,-0.106,0.039,0,0.036,0.041
RNF167 (UniProt Q9H6Y7),0.037,0.008,-0.041,0.037,-0.059,0.031,-0.06,-0.096,0.005,0.018
SASH1 (UniProt O94885),0.046,-0.013,0.024,0.01,0.038,-0.043,0.097,-0.031,-0.063,0.071
RBM4 (UniProt Q9BWF3),-0.041,-0.033,-0.061,-0.034,0.081,0.01,0.052,0.003,0.071,0.018
RRP12 (UniProt Q5JTH9),0.036,-0.012,0.094,-0.043,0.371,-0.087,-0.012,0.074,0.209,-0.018
RPS6KA2 isoform 2 (UniProt Q15349),-0.087,-0.229,0.159,0.011,0.009,0.037,0.026,0.023,-0.148,0.064
SESN2 (UniProt P58004),0.166,-0.069,-0.017,-0.031,0.094,0.194,0.186,0.19,0.046,0.119
RPS21 (UniProt P63220),-0.007,0.01,-0.042,-0.007,-0.033,-0.077,-0.072,-0.038,-0.015,-0.016
RPL31 (UniProt P62899),-0.005,0.01,-0.086,-0.075,0.168,-0.145,-0.15,0.092,0.031,-0.149
RBM39 (UniProt Q14498),-0.035,0,-0.011,0.071,0.043,0.084,0.083,0.034,0.131,0.012
SCD (UniProt O00767),-0.076,0.037,0.038,0.078,-0.121,0.022,-0.053,-0.021,-0.457 (active),0.003
RUFY1 (UniProt Q96T51),0.013,-0.011,-0.022,-0.035,0.063,0.043,0.059,0.029,0.031,0.027
RPS12 (UniProt P25398),0.036,0.006,-0.013,-0.027,0.038,-0.057,-0.035,0.073,-0.035,-0.059

Target,log2 fold change [1],log2 fold change [2],log2 fold change [3],log2 fold change [4],log2 fold change (Nexturastat A),log2 fold change (vemurafenib),log2 fold change [5],log2 fold change [6],log2 fold change (givinostat),log2 fold change (barasertib)
RB1CC1 (UniProt Q8TDY2),-0.061,-0.005,0.025,-0.031,0.161,-0.022,-0.034,0.147,0.102,-0.008
RARS (UniProt P54136),0.005,0.006,-0.011,-0.048,0.325,-0.018,0.058,0.075,0.016,0.037
"SART3, A0A499FI31",0.015,-0.05,-0.014,0.04,-0.043,0.023,0.072,-0.013,0.012,0.022
SH3GLB2 (UniProt Q9NR46),0.047,-0.052,0.025,0.033,-0.064,0.058,0.058,0.021,0.049,0.051
RNF14 (UniProt Q9UBS8),0.039,-0.034,0.004,0.05,-0.04,0.026,0.04,0.029,-0.07,0.036
ROR2 (UniProt Q01974),0.022,-0.061,0.001,-0.009,-0.109,0.018,0.007,0.078,0.033,0.003
RPS25 (UniProt P62851),0.009,0,-0.03,0,0.11,-0.08,-0.102,0.06,0.042,-0.075
RPS3A (UniProt P61247),0.011,0.009,-0.081,-0.036,0.069,-0.104,-0.095,0.071,-0.033,-0.109
RPS6KA1 isoform 2 (UniProt Q15418),-0.016,-0.187,0.033,0.078,0.004,0.016,0.046,0.071,-0.141,0.029
RPS16 (UniProt P62249),0.028,-0.016,-0.087,-0.035,0.11,-0.073,-0.103,0.337,-0.046,-0.053
RAD51 (UniProt Q06609),-0.012,-0.017,-0.042,-0.052,0.001,0.02,-0.048,0.032,0.179,0.016
RAB5IF isoform 5 (UniProt Q9BUV8),0.044,0.01,-0.042,0.247,-0.143,0.047,0.012,0.244,-0.007,-0.003
RAVER1 (UniProt E9PAU2),0.144,-0.075,-0.025,0.144,-0.046,-0.1,0.067,0.293,0.131,0.099
RPS6KA3 (UniProt P51812),-0.072,-0.157,0.021,0.01,0.015,0.001,0.016,0.042,-0.227,0.06
RIOK3 (UniProt O14730),0.026,0.021,0.009,0.014,-0.094,-0.012,-0.012,0.011,-0.003,-0.003
RSF1 (UniProt Q96T23),0.111,-0.112,-0.015,0.217,-0.091,0.119,0.052,0.029,0.084,0.095
ROCK1 (UniProt Q13464),0.003,-0.073,-0.016,-0.037,0.093,0.052,0.036,-0.019,0.031,0.021
SERINC3 (UniProt Q13530),-0.136,-0.001,0.009,0.054,0.011,0.083,0.002,-0.414 (active),0.064,0.038
SDHC (UniProt Q99643),0.01,0.023,-0.041,0.023,-0.217,0.128,0.038,-0.122,-0.108,-0.04
